Experimental data as given in PubChem BioAssay (NCI).
Compounds without any hit were thinned out: in the full panel of roughly 83,000, 20% have a hit.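 Note: values are percent growth. 100 is the growth of untreated cells, values between 100 and 0 indicate rising inhibition; between -100 and 0 indicates cell death.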 A number with no mark means an inactive call. The source made the active and inactive calls. How the source made its calls: active means growth percent below 10; inactive means the rest.

Assays:
Test in all cases: NCI-60 one-dose screen, 48 h (100 = growth as untreated, 0 = no growth, -100 = all killed)
Conditions in all cases: 10 µM unless noted
[1] = system: T-47D breast
[2] = system: BT-549 breast
[3] = system: MDA-MB-435 melanoma
[4] = system: SW-620 colon
[5] = system: MCF7 breast
[6] = system: HCT-116 colon
[7] = system: HCC-2998 colon
[8] = system: KM12 colon

| SMILES | growth [1] | growth [2] | growth [3] | growth [4] | growth [5] | growth [6] | growth [7] | growth [8] |
| --- | --- | --- | --- | --- | --- | --- | --- | --- |
| Cc1cccc(N2CCN(CC(O)COc3ccc(Cl)cc3)CC2)c1 (centres undefined) | 94.4% | 100% | 84.1% | 103% | 121% | – | – | – |
| O=C1/C(=C/c2ccc(F)cc2)COc2ccc(O)cc21 | 86.6% | 78.2% | 62.9% | 26% | 7.92% (active) | 23.6% | 90% | – |
| COc1cc(/C=C/C(=O)c2cccc(Nc3nc(Nc4ccccc4)nc(Nc4ccccc4)n3)c2)cc(OC)c1OC | 42.2% | 64.2% | 68.8% | 35.4% | 22.9% | 15.1% | 16.7% | – |
| CCS/C(Nc1ccccc1)=C(\C#N)C(=O)N/N=C/c1ccc(Cl)cc1Cl | 17.8% | 45.4% | -34.5% (active) | 18.6% | 19.3% | 17.5% | 48.4% | – |
| Cc1nc(N2CCOCC2)sc1S(N)(=O)=O | 93% | 98.1% | 105% | 91.5% | 93.5% | 103% | 104% | 94.1% |
| O=C(CI)NC1Oc2ccccc2-c2oc(=O)c(-c3ccccc3)cc21 (centres undefined) | -42.4% (active) | -55.7% (active) | 17.9% | -48.3% (active) | -53.3% (active) | -37.5% (active) | 78.2% | – |
| CCOP(=O)(OCC)c1nc(-c2ccccc2)oc1NCc1cccnc1 | 85.5% | 111% | 104% | 101% | 103% | 102% | 106% | 111% |
| CCCCCCCCn1ccc2cc(NC(=O)CN3CCN(c4nc(C)cc(Cl)n4)CC3)ccc21 | 83.4% | 101% | 97.7% | 90.2% | 78.1% | 82.2% | 103% | 91.9% |
| COc1ccc(C/C(C)=C(/c2ccc(OCCN3CCCCC3)cc2)c2ccc(OC(=O)NCc3ccccc3)cc2)cc1 | -82.3% (active) | -76.4% (active) | -95.4% (active) | -83.5% (active) | -84.6% (active) | -90.3% (active) | -92.5% (active) | – |
| O=C1/C(=C\c2cn(-c3ccccc3)nc2-c2ccc(-c3cccs3)cc2)CCc2ccccc21 | 66.4% | 70% | -24.6% (active) | 41.9% | 38.3% | 43.7% | 79.8% | 49.4% |
| CCOC(=O)C#Cc1c(C(=O)OCC)nnn1[C@@H]1O[C@H](CO)[C@H]2OC3(CCCCC3)O[C@H]21 | 13.2% | 94.2% | 79.7% | -70.9% (active) | 8.45% (active) | 66.5% | 85.4% | – |
| O=C(Cn1c(-c2ccc([N+](=O)[O-])cc2)nc2ccccc21)NNC(=O)c1cccnc1 | 71.2% | 97% | 86.2% | 103% | 25.9% | 82.1% | – | – |
| COc1cccc(CNc2ncnc3c2ncn3C2OC(CO)C(O)C2O)c1O (centres undefined) | 16.6% | -9.05% (active) | 5.51% (active) | 6.4% (active) | 65.5% | 10.2% | – | – |
| COc1ccc(-c2nnc3n(C)c(=O)c4ccccc4n23)cc1N | 24.2% | 31.2% | -19.6% (active) | 20.3% | 18.6% | 20.2% | 49.7% | – |
| O=[N+]([O-])/C(=C/C=C/c1ccccc1)c1ccccc1 | 46.4% | 103% | 70.6% | 5.75% (active) | 23.5% | -5.29% (active) | – | – |
| CC(C)(C)[Si](C)(C)O[C@H]1C(=O)C=CN2CC=C[C@@H]12 | 92% [100 µM] | 137% [100 µM] | 102% [100 µM] | 104% [100 µM] | 96.5% [100 µM] | 92.9% [100 µM] | – | – |
| O=Nc1c(-c2c(O)[nH]c3ncccc23)[nH]c2ccccc12 | 49.1% | 45.2% | 72.6% | 62.8% | 67.8% | 36.9% | – | – |

| SMILES | growth [1] | growth [2] | growth [3] | growth [4] | growth [5] | growth [6] | growth [7] | growth [8] |
| --- | --- | --- | --- | --- | --- | --- | --- | --- |
| COc1ccc2c(c1)[n+]([O-])c(C(=O)/C=C/C=C(\Cl)c1cc(OC)c(OC)c(OC)c1)c(C)[n+]2[O-] | 87.1% | 74.9% | 93% | 103% | 83.4% | 80.6% | – | – |
| COCCNC(=O)c1ccc(-c2nc3ccc4[nH]ncc4c3c3c2CCCC3)cc1 | 44.5% | 10.3% | 16.4% | 11% | 35.9% | 13% | 47.5% | – |
| C=CCn1cc(-c2nc3ccccc3s2)c2cc(-c3ccc4c5c(cccc35)C(=O)N(N)C4=O)ccc21 | 78.2% | 94.4% | 103% | 98.5% | 75.2% | 96.6% | 102% | – |
| CC1(C)CCC(S(=O)(=O)c2ccc3c(c2)/C(=N\O)c2cc(S(=O)(=O)N4CCC(O)(c5cccc(C(F)(F)F)c5)CC4)ccc2-3)CC1 | -83.4% (active) | -80.8% (active) | -93.5% (active) | -92.9% (active) | -70.9% (active) | -87.7% (active) | -82.9% (active) | – |
| N#C/C(=C\c1ccc2ccccc2c1)c1cc2ccccc2[nH]1 | 32.9% | 59.8% | -19% (active) | 15.8% | 14.4% | 16.8% | 60.4% | – |
| S=C1CCSC(=S)N1CCCN1C(=S)CCSC1=S | 35% | 89.4% | 59.6% | 53% | 20.8% | 43% | 96.2% | – |
| C=C(C)[C@@H]1CC[C@]2(C(=O)N3CCN(C)CC3)CC[C@]3(C)[C@H](CC[C@@H]4[C@@]5(C)CC(=C/c6ccncc6)/C(=N/O)C(C)(C)[C@@H]5CC[C@]43C)[C@@H]12 | 71.9% | 82.7% | 86.6% | 72.8% | 66.8% | 56.1% | 82.7% | – |
| C=CCn1c(SCC(=O)Nc2ccc(C(=O)/C=C/c3cc4cc(OC)ccc4nc3Cl)cc2)nnc1-c1ccc(Br)cc1 | 77.7% | 79.3% | 91.1% | 92% | 29.6% | -44% (active) | 95.1% | 84.7% |
| Cc1nc(-c2ccccc2)cc2c(O)c(C(=O)NN)[nH]c(=O)c12 | 92.4% | 193% | 109% | 97.5% | 77.8% | 110% | – | – |
| O=C1N(Cc2ccccc2Cl)c2ccccc2C12NN=C(c1cccc(Cl)c1)S2 (centres undefined) | 6.86% (active) | -20% (active) | 2.22% (active) | 9.59% (active) | 1.43% (active) | 9.78% (active) | -61% (active) | – |
| CCn1c(=S)sc2c(Nc3ccc(F)cc3)nc(-c3cccnc3)nc21 | 30.5% | 54.2% | 81.1% | 90.6% | 73.1% | 21.4% | 86.1% | – |
| O=S(=O)(Nc1ccc(Cl)cc1)c1ccc(-c2cnc(C3CC3)o2)cc1 | 22.6% | 51.8% | -3.04% (active) | 17.4% | 18.7% | 21.2% | 40.3% | – |
| CCCNC(=O)Oc1ccc(/C(=C(/C)Cc2ccc(OC)cc2)c2ccc(OCCCN(C)C)cc2)cc1 | 70.2% | 91.6% | 80.3% | 97.1% | 36.3% | 59.5% | 77.7% | – |
| N=C(N)c1ccc(-c2ccc(-c3ccc(F)cc3)o2)o1 | 21.4% | 55.3% | -76.9% (active) | -36.7% (active) | 10.5% | 2.27% (active) | 18.4% | – |
| N#C/C(=C\c1ccc(Br)cc1)n1nnc2ccc(F)cc21 | 8.46% (active) | 1.54% (active) | -34.1% (active) | -48.4% (active) | 5.23% (active) | -75.3% (active) | -63.6% (active) | – |
| CNC(=O)c1cc(Oc2ccc3nc(NC(C)=O)sc3c2)ccn1 | 90.7% | 96.9% | 102% | 112% | 98.9% | 89.2% | 107% | – |
| O=Cc1ccc([N+](=O)[O-])s1 | 82.8% | 102% | 110% | 62.5% | 47% | 46.4% | 100% | – |
